Measurements published in PubChem BioAssay (NCATS).
Records with an inconclusive call do not appear. Unmarked numbers belong to inactive results. Active and inactive are the calls of the source. Calls follow the shape of the dose curve; as a rule, active = well fitted cell-killing curve with a large enough effect; inconclusive = small, poorly fitted or top-dose-only effect, or effect the other way; inactive = no such curve, though single readings can be large or run the other way.

test: Viability qHTS for spleen associated tyrosine kinase inhibitor (SYKi) naive MV4-11 cells (AID 1963823); conditions: MV4-11 AML viability, CellTiter-Glo luminescence, 72 h; series mostly up to 45 µM; viability (% of control): at the top concentration; also: nearly all actives have a fitted effect of over 40% in size
Summary of the method: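 In this viability screen, compounds acted on SYK inhibitor naive MV4-11 cells for three days (72 hr, 37 C). Remaining viable cells were measured by CellTiter-Glo luminescence following a 10 min room-temperature development.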
Potency is read from the fitted curve at half-maximal effect.

Which “viability (% of control)” value does the source give for O=C1NC(Cc2c[nH]c3ccccc23)C(=O)NC1Cc1cnc[nH]1 (configuration not stated) here?
Its value is 68.3%.

With N#Cc1c(Oc2ccc(F)c(NC(=O)Cc3cccc(C(F)(F)F)c3)c2)ccc2nc(NC(=O)C3CC3)sc12 as the molecule, how does the Potency read?
Its Potency is 1.46 µM (active).

With COc1cc(C[C@@]2(O)CO[C@@H](c3ccc(O[C@@H]4O[C@H](CO)[C@@H](O)[C@H](O)[C@H]4O)c(OC)c3)[C@H]2CO)ccc1O as the molecule, how does the “viability (% of control)” value read?
The value was 80.4% [at 17.3 µM].

Which Potency does the source give for C=CCN(/C=C1\C(=O)OC(COC)C2(C)C1=C(O)C(=O)C1=C2C(OC(C)=O)CC2(C)C(=O)CCC12)CC=C (configuration not stated) here?
Its Potency is 13 µM (active).

For C[C@@H]1CC[C@]2(C(=O)O)CC[C@]3(C)C(=CCC4[C@@]5(C)C[C@@H](O)[C@H](O)[C@@](C)(CO)C5CC[C@]43C)C2[C@H]1C (some centres not stated), which “viability (% of control)” value is on record?
The value was 65.2% [at 17.3 µM].

For CCC[C@@]1(CCc2ccccc2)CC(O)=C([C@H](CC)c2cccc(NS(=O)(=O)c3ccc(C(F)(F)F)cn3)c2)C(=O)O1, which Potency is on record?
Its Potency is 20.6 µM (active).

Which “viability (% of control)” value does the source give for CC(NCc1ccc(OCc2cccc(F)c2)cc1)C(N)=O (configuration not stated) here?
Its value is 65.2%.

Which Potency does the source give for C[C@H](NC(=O)C(C)(C)Oc1ccc(C(F)(F)F)cn1)[C@@H](Cc1ccc(Cl)cc1)c1cccc(C#N)c1 here?
The Potency was 13 µM (active).

With CC(C)(O)/C=C/C1=CC(=O)[C@@](C)(O)C[C@H]1O as the molecule, how does the “viability (% of control)” value read?
Its value is 65.4%.

For O=C(NCC(=O)N1CCCC1)Nc1ccc2ccccc2c1, which Potency is on record?
The Potency was 5.8 µM (active).

Which Potency does the source give for C=C1[C@@H](C)[C@H]2[C@H](Cc3c[nH]c4ccccc34)NC(=O)[C@]23C(=O)/C=C/C(=O)[C@H](O)/C(C)=C\[C@@H](C)C/C=C/[C@H]3[C@@H]1O here?
Its Potency is 2 µM (active).

For Cc1ccccc1Sc1ccc(/C=C2\SC(=S)NC2=O)cc1[N+](=O)[O-], which “viability (% of control)” value is on record?
Its value is 67.5%.
